# Compound activity from PubChem BioAssay.
# Only some compounds are listed: those with a hit (about 10% of all), similar ones and a draw of the others.
# HP1b chromo inh: HP1-beta chromodomain-methylated histone interaction inhibition | 390,000 tested, 0.56% active | AlphaScreen HP1-beta / biotin-H3K9me3 peptide binding | Potency, µM (series often up to 114 µM), without a hit: top-dose activity change, negative = inhibition, hits mostly inhibitors | AID 540317; also: potency is read from the fitted curve at half-maximal effect; nearly all actives have a fitted effect of over 70% in size
# Target sequence (P83916 whole entry, looked up): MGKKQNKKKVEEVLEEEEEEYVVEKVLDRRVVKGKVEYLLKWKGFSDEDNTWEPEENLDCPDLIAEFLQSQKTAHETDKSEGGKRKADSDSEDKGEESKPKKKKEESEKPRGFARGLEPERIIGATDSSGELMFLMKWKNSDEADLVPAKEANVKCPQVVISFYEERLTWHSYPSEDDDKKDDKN
#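 HP1-beta protein (50 nM final) preincubated 30 min at room temperature with biotinylated H3(1-18)K9me3 peptide (50 nM) in PBS pH 7.4, 0.01% Tween-20, then compound added for 30 min. AlphaScreen streptavidin donor/nickel chelate acceptor beads (10 ug/mL final), 30 min dark, luminescence read.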
# G9a inh: G9a (human) methyltransferase inhibition | G9a H3K9 monomethylation, AlphaScreen, 2 h | Potency, µM (top dose mostly 102 µM), inactives show top-dose activity, negative = inhibition, actives largely listed as inhibitors | Q96KQ7 | 350,000 tested, 8.8% active; also: potency is read from the fitted curve at half-maximal effect; % is scaled to controls: 0 for no effect and ±100 for the full control effect; nearly all actives have a fitted effect of over 75% in size
# Target sequence (Q96KQ7 913-1193 limits assumed): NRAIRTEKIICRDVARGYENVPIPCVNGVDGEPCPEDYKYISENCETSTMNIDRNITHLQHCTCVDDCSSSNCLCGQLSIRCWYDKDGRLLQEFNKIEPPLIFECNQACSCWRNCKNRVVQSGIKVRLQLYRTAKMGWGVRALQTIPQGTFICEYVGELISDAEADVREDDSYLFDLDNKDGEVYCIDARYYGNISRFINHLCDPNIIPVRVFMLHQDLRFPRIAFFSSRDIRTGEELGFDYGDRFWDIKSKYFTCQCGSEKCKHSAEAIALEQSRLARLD
#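 Chemiluminescent proximity detection of H3K9 monomethylation, read after 10 min bead incubation in the dark. Reaction: 20 nM G9a, 500 nM biotin-H3K9 peptide, 20 uM SAM cofactor, 2 h, room temperature, following 15 min enzyme-compound preincubation.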
# CtBP-E1A inh: CtBP/E1A binding inhibition | AlphaScreen GST-E1A/His-CtBP binding, 1536-well; stronger effect = lower value | activity change, % (no concentration beside the values) | 340,000 tested, 0.49% active | AID 651724; in the data active = activity change below about -65%; inconclusive = mostly about -30% to -63%; also: % is scaled to controls: 0 for no effect and ±100 for the full control effect
#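 Protein mix (5X: 125 nM each GST-E1A, His-CtBP) was incubated with pinned compound 2 h at 37 deg C in dark, in 50 mM Tris pH 8.0 buffer with 300 mM NaCl. Glutathione donor and nickel acceptor beads followed; AlphaScreen signal read after 1 h.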
# BAZ2B block: blocks human BAZ2B; Q9UIF8; AlphaScreen BAZ2B-H3K14Ac peptide displacement; Potency, µM (series often up to 114 µM), for inactives: top-dose activity change, negative = inhibition, hits mostly inhibitors; 360,000 tested, 4.4% active; also: potency is read from the fitted curve at half-maximal effect; % is scaled to controls: 0 for no effect and ±100 for the full control effect; nearly all actives have a fitted effect of over 60% in size
#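 BAZ2B (50 nM) with biotin-H3(5-23)K14Ac peptide (50 nM) in PBS pH 7.4, 0.01% Tween-20, preformed 30 min, then compound 30 min at room temperature; top concentration 110uM. AlphaScreen streptavidin donor/nickel chelate acceptor beads (10 ug/mL final), 20 min dark, signal read.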
# JMJD2A Tudor: blocks the human JMJD2A Tudor domain; O75164; AlphaScreen JMJD2A-Tudor / H3K4me3 peptide binding; Potency, µM (doses to about 114 µM), for inactives: top-dose activity change, negative = inhibition, hits mostly inhibitors; 390,000 tested, 4.4% active; AID 504339; also: potency is read from the fitted curve at half-maximal effect; % is scaled to controls: 0 for no effect and ±100 for the full control effect; nearly all actives have a fitted effect of over 50% in size
# Six1-Eya2 blk: Six1/Eya2 interaction inhibition; AlphaScreen GST-Six1/His-Eya2 binding, biochemical; stronger effect = lower value; activity change, % (concentration not given with the values); 360,000 tested, 0.56% active; in the data active = activity change below about -65%; inconclusive = mostly about -30% to -63%; also: % is scaled to controls: 0 for no effect and ±100 for the full control effect
#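 Compounds are tested against tagged Six1 and Eya2 proteins bridged by glutathione donor and nickel acceptor beads; after a one-hour incubation at 37 °C without light, AlphaScreen emission is recorded.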
# Starred values were filed as active, the others as inactive; ? = inconclusive; . = not tested or not shown; ! = a repeat was not active; [ ] = remark or other dose. Unless noted, calls follow the shape of the dose curve; as a rule, active = well fitted inhibition curve with a large enough effect; inconclusive = small, poorly fitted or top-dose-only effect; inactive = no such curve, though single readings can be large or run the other way.
SMILES,HP1b chromo inh,G9a inh,CtBP-E1A inh,BAZ2B block,JMJD2A Tudor,Six1-Eya2 blk
Cc1ccc(CNC(=O)C(=O)NCC(c2ccco2)S(=O)(=O)c2ccc(C)cc2)cc1 (configuration not stated),34%,-5%[59 µM],.,-1%,-20%,.
Cc1ccc(S(=O)(=O)n2nc(C)c(S(=O)(=O)N3CCCCC3)c2C)cc1,35%,45µM*!,7,-31%,-6%,4
CCc1ccc(C(=O)c2cn(CC(=O)Nc3cccc(C)c3C)c3nc(C)ccc3c2=O)cc1,5%,-7%[59 µM],.,?,?,.
COc1ccc(N2CCN(C(=O)CSc3nc4[nH]ncc4c(=O)n3-c3cccc4ccccc34)CC2)cc1,-5%,40µM*,-22,-33%,-34%,?
CC1=C(C(=O)OC2CCCCC2)C(c2ccc(C)o2)C2=C(CC(C)(C)CC2=O)N1 (configuration not stated),46%,2%[12.7 µM],1,-6%,-14%,-4
COC(=O)C(=N/Nc1ccccc1C(=O)OC)/C(C)=N/O,13%,50µM*,3,-15%,3%,-1
CC(=O)c1ccc(-c2ccc(C(=O)N3CCN(c4ccc(F)cc4)CC3)o2)cc1,0%,32µM*,-3,.,?,-14
C[C@H](CO)N1C[C@H](C)[C@@H](CN(C)CC2CC2)Oc2c(NC(=O)Cc3ccccc3)cccc2C1=O,29%,.,1,.,-22%,0
O=C1CCc2cc(S(=O)(=O)Nc3ccc(F)c(Cl)c3)ccc2N1,.,.,.,.,1%,.
CN1/C(=C/C=C(C#N)C#N)C(C)(C)c2ccccc21,13%,.,-1,3%,-18%,2
CN(C(=O)c1c(O)c2ccccc2n(C)c1=O)c1ccccc1,.,-11%[12.7 µM],.,.,.,.
CC(=O)NC1C(=O)N(CCN2CCOCC2)c2ccc(Cl)cc21 (configuration not stated),?,32µM*,-8,8.9µM*,13µM*,-24
CCCCN(C(=O)c1cccc(S(=O)(=O)N2CCN(Cc3ccccc3)CC2)c1)c1ccccc1,1%,6%,-16,-38%,?,-17
O=C(/C=C/c1ccc(Br)o1)OCc1nc2ccsc2c(=O)[nH]1,-66%,18%[0.501 µM],2,40µM*,40µM*,?
COc1cc(NC(=O)c2ccc3c(SCC(=O)O)c4c(nc3c2)CCCC4)cc(OC)c1OC,26%,?,.,-25%,-29%,-14
Cc1ccc(NC(=O)CSc2nnnn2C2CC2)cc1S(=O)(=O)N1CCOCC1,28%,?,1,13%,-6%,11
CCOC(=O)Cc1csc(NC(=O)Cc2cccs2)n1,5%,-6%,0,50µM*,45µM*,0
O=c1c2ccccc2n(Cc2ccccc2Cl)c(=O)n1CCc1ccccc1,44%,47%[59 µM],.,7%,31%,.
CCc1ccccc1NC(=O)CCS(=O)(=O)c1ccc(Br)cc1,?,50µM*,7,79µM*,?,0
C=CCn1c(SCc2c(C(=O)OC)sc(N)c2C(=O)OC)nnc1-c1ccc(Br)cc1,5%,?,-6,-33%,-28%,-5
COc1cc(OC)c(NC(=O)Cn2cnc3nc4c(cc3c2=O)CCCC4)cc1Cl,14%[57 µM],14%[59 µM],.,1%,-12%,.
CCOC(=O)c1cc(-c2ccc(OC)cc2)n(CCC(=O)Nc2ccccc2OC)c1C,28%,-32%[59 µM],.,79µM*,28µM*,.
O=C(COc1ccc(Br)cc1)Nc1cccc2cccnc12,41%,26%[59 µM],.,12%,67%,.
S=c1[nH]nc(-c2cc(-c3ccccc3)n[nH]2)n1/N=C/c1cccs1,10%,1.6µM*,?,-27%,?,-16
O=c1oc2c(CN3CCOCC3)c(O)ccc2cc1-c1ccc(Cl)cc1,184%,31%[59 µM],.,112%,26%,.
SMILES,HP1b chromo inh,G9a inh,CtBP-E1A inh,BAZ2B block,JMJD2A Tudor,Six1-Eya2 blk
CSc1nccn1C(=O)c1ccccc1[N+](=O)[O-],10%,35µM*,-10,-31%,35µM*,8
COc1cccc(OCCCn2ccnc2)c1,29%,.,-1,-3%,-24%,5
Cc1ccsc1/C=N/Nc1nc(=O)[nH]nc1C,30%,4%,-94*,32µM*,?,-83*
COC(=O)C1=C(C)NC(=O)/C1=C\N(C)C,36%,40µM*,0,-11%,-8%,3
Cn1c(SCC(=O)N2CCc3ccccc32)nnc1-c1ccc(S(=O)(=O)N2CCCC2)cc1,26%,-5%[59 µM],25,7%,-9%,0
Cc1c(Cl)cnc(NC(=O)COC(=O)c2ccc([N+](=O)[O-])s2)c1Cl,-19%,25µM*,-18,45µM*,50µM*,-21
O=[N+]([O-])c1ccc(N2CCN(C(=S)c3cccc([N+](=O)[O-])c3)CC2)cc1,11µM*,2µM*,-4,56µM*,?,-1
COc1ccc(S(=O)(=O)N(C(=O)c2ccco2)c2cc3sc(=O)oc3c3ccccc23)cc1,?,1.4µM*,-27,?,?,-27
Cc1nc2ccccn2c1-c1csc(Nc2cccc(C(=O)O)c2)n1,11%,45µM*,-71*,-10%,-20%,?
O=C(NCc1cccc(F)c1)c1ccc(NC(=O)c2nsc3ccccc23)cc1,33%[57 µM],2%[59 µM],.,0%,6%,.
CSCCC(C(=O)NC1CCCC1)n1c(C2CC2)nc2ccccc21 (configuration not stated),.,.,-11,.,.,-2
Cc1ccc(CCNC(c2ccc(F)cc2)c2nnc(-c3ccccc3Cl)o2)cc1 (configuration not stated),99%,151%[59 µM],.,76%,60%,.
C/C(=N\NC(=O)c1ccc([N+](=O)[O-])c(C)c1)c1ccccc1Cl,-7%,17%,-4,-8%,-22%,-3
CCC(=O)Nc1ccc(C(=O)CSc2nnc(-c3ccccc3F)n2C2CC2)cc1,31%,?,-3,-2%,-11%,0
CN1CCc2c1nc1ccccc1c2NC(=O)CN1CCCC1,-16%,.,-22,?,5.6µM*,-1
N=c1c(C(=O)NCc2ccco2)cc2c(=O)n3ccccc3nc2n1CCc1ccccc1,22%,2%[59 µM],-67*,.,-24%,-78*
O=C(C[n+]1cccc(C(=O)Nc2ccccc2)c1)c1ccccc1,.,.,-7,.,.,-21
